Reference: PubChem BioAssay (NCATS)
Records with an inconclusive call do not appear. Active and inactive are the calls of the source. Calls come from the whole dose curve; as a rule, active = well fitted curve in the direction sought with a large enough effect; inconclusive = small, poorly fitted or top-dose-only effect, or another doubt; inactive = no such curve, though single readings can be large; an effect the other way counts as inactive or inconclusive.

Assays:
C33A = assay: Primary qHTS to identify gynecologic anti-cancer compounds using libraries of approved drugs and bioactive compounds (AID 1345084); conditions: Gynecologic cancer cell panel viability, ATPlite luminescence, 48 h; series mostly up to 57.5 µM; note: nearly all actives have a fitted effect of over 55% in size
In short: (§1)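 48 h compound exposure at 37 C, 5% CO2; five-point qHTS. ATPlite luminescence readout of cell ATP.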

CAOV3 = assay: as above; conditions: Gynecologic cancer cell panel viability, ATPlite luminescence, 48 h; series mostly up to 57.5 µM
In short: as §1

CASKI = assay: as above; conditions: Gynecologic cancer cell panel viability, ATPlite luminescence, 48 h; series mostly up to 57.5 µM
In short: as §1

Es-2 = assay: as above; conditions: Gynecologic cancer cell panel viability, ATPlite luminescence, 48 h; series mostly up to 57.5 µM
In short: as §1

Hek293T = assay: as above; conditions: Gynecologic cancer cell panel viability, ATPlite luminescence, 48 h, control line for the selectivity index; series mostly up to 57.5 µM
In short: as §1

JEG-3 = assay: as above; conditions: Gynecologic cancer cell panel viability, ATPlite luminescence, 48 h; series mostly up to 57.5 µM
In short: as §1

OV90 = assay: as above; conditions: Gynecologic cancer cell panel viability, ATPlite luminescence, 48 h; series mostly up to 57.5 µM
In short: as §1

PA-1 = assay: as above; conditions: Gynecologic cancer cell panel viability, ATPlite luminescence, 48 h; series mostly up to 57.5 µM
In short: as §1

SKOV3 = assay: as above; conditions: Gynecologic cancer cell panel viability, ATPlite luminescence, 48 h; series mostly up to 57.5 µM
In short: as §1

HeLa = assay: as above; conditions: Gynecologic cancer cell panel viability, ATPlite luminescence, 48 h; series mostly up to 57.5 µM
In short: as §1

Tov-21-G = assay: as above; conditions: Gynecologic cancer cell panel viability, ATPlite luminescence, 48 h; series mostly up to 57.5 µM
In short: as §1

Tov112D = assay: as above; conditions: Gynecologic cancer cell panel viability, ATPlite luminescence, 48 h; series mostly up to 57.5 µM
In short: as §1

[1] = qHTS assay to identify inhibitors of the type 1 interferon - major histocompatibility complex class I in skeletal muscle: Counter screen cell viability and HiBit confirmation (AID 1347412); conditions: iHSKM muscle cells + IFN-b, HiBiT or CellTiter-Glo, 24 h; note: nearly all actives have a fitted effect of over 60% in size
In short: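 Duplicate plates, pinned identically: one read for HiBiT-tagged endogenous HLA-B luminescence, the other for ATP-content viability via CellTiter Glo. Cells were genome-engineered human myoblasts given 4 ng/ml IFN-b; compounds 12-pt, 1:3 from 46 uM final; 24 hr exposure.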
% is set by controls: 0 for no effect and ±100 for the full control effect; potency is the fitted concentration of half-maximal effect.

COc1ncc2cc(C(=O)Nc3cc(C(=O)NCc4cccc(Cl)c4)ccc3Cl)c(=O)[nH]c2n1
inactive: Potency (C33A) | Potency (CAOV3) | Potency (CASKI) | Potency (Es-2) | Potency (Hek293T) | Potency (JEG-3) | Potency (OV90) | Potency (PA-1) | Potency (SKOV3)

CC1=CC2C(CC1OC1OC(CO)C(O)C(O)C1O)C(C)CC(=O)C2C(C)C (centres undefined)
inactive: Potency (C33A) | Potency (CAOV3) | Potency (Es-2) | Potency (HeLa) | Potency (Hek293T) | Potency (JEG-3) | Potency (OV90) | Potency (PA-1) | Potency (SKOV3) | Potency (Tov-21-G) | Potency (Tov112D)

CC(C)CCC(=O)CC1c2ccccc2C(=O)N1c1ccc2ccc(Cl)nc2n1 (centres undefined)
active: Potency (Tov112D) 8.91 µM
inactive: Potency (C33A) | Potency (CAOV3) | Potency (CASKI) | Potency (Es-2) | Potency (Hek293T) | Potency (OV90) | Potency (PA-1) | Potency (Tov-21-G)

COC(=O)N[C@@H](C)CNc1nccc(-c2cn(C(C)C)nc2-c2cc(Cl)cc(NS(C)(=O)=O)c2F)n1
active: Potency (Tov-21-G) 1.58 µM
inactive: Potency (C33A) | Potency (CAOV3) | Potency (CASKI) | Potency (HeLa) | Potency (Hek293T) | Potency (OV90) | Potency (PA-1) | Potency (Tov112D) | activity change, negative = inhibition ([1]; Viability, at 45.9 µM (top of the series)) -18.1%

CC1(C)CC[C@@]2(C(=O)O[C@@H]3O[C@H](CO)[C@@H](O)[C@H](O)[C@H]3O)C(C1)C1=CCC3[C@@]4(C)CC[C@@H](O[C@@H]5O[C@H](C(=O)O)[C@@H](O[C@@H]6OC[C@@H](O)[C@H](O)[C@H]6O)[C@H](O[C@@H]6OC[C@](O)(CO)[C@H]6O)[C@H]5O)C(C)(C)C4CC[C@@]3(C)[C@]1(C)C[C@H]2O (some centres undefined)
inactive: activity change, negative = cytotoxicity (C33A) -0.239% [at 11.6 µM] | activity change, negative = cytotoxicity (CAOV3) -43.7% [at 11.6 µM] | activity change, negative = cytotoxicity (CASKI) -25.1% [at 11.6 µM] | activity change, negative = cytotoxicity (Es-2) -7.12% [at 11.6 µM] | activity change, negative = cytotoxicity (Hek293T) 3.52% [at 11.6 µM] | activity change, negative = cytotoxicity (JEG-3) -1.03% [at 11.6 µM] | activity change, negative = cytotoxicity (OV90) -1.26% [at 11.6 µM] | activity change, negative = cytotoxicity (PA-1) -34.8% [at 11.6 µM] | activity change, negative = cytotoxicity (SKOV3) -2.96% [at 11.6 µM] | activity change, negative = cytotoxicity (Tov112D) -29.7% [at 11.6 µM]

Cc1c[nH]c2nccc(Oc3c(F)cc(Nc4cc(Cl)nc(N)n4)cc3F)c12
active: Potency (Es-2) 12.6 µM | Potency (HeLa) 7.94 µM | Potency (Tov112D) 7.94 µM
inactive: Potency (C33A) | Potency (CAOV3) | Potency (CASKI) | Potency (OV90)

CC(=O)OC1/C(C)=C/C(=O)C(OC(C)=O)C(C)(C)/C=C/C(C)C(=O)C2(OC(C)=O)CC(C)C(OC(=O)c3ccccc3)C12 (centres undefined)
inactive: Potency (C33A) | Potency (CAOV3) | Potency (CASKI) | Potency (HeLa) | Potency (Hek293T) | Potency (JEG-3) | Potency (OV90) | Potency (SKOV3) | Potency (Tov-21-G) | Potency (Tov112D)

COc1c2c(c(C)c3c1C(=O)OC3)OC1(C)CC(O)C(C(C)(C)O)C(C)(CCC(=O)O)C1C2 (centres undefined)
inactive: Potency (C33A) | Potency (CAOV3) | Potency (CASKI) | Potency (Es-2) | Potency (Hek293T) | Potency (JEG-3) | Potency (OV90) | Potency (PA-1) | Potency (SKOV3) | Potency (Tov-21-G) | Potency (Tov112D)

Cc1c(NC(=O)c2cc(C(N)=O)nc3cc(F)ccc23)c(C(F)(F)F)nn1Cc1ccc(C#N)cc1
active: Potency (SKOV3) 2.24 µM
inactive: Potency (C33A) | Potency (CAOV3) | Potency (CASKI) | Potency (Es-2) | Potency (Hek293T) | Potency (JEG-3) | Potency (OV90) | Potency (PA-1) | Potency (Tov-21-G) | Potency (Tov112D)

Cc1cc(C(=O)N2Cc3cnn(C)c3Nc3ccccc32)ccc1CNC(=O)N1CCC[C@H]1C(=S)N1CCCN(C)CC1
inactive: Potency (C33A) | Potency (CAOV3) | Potency (Es-2) | Potency (HeLa) | Potency (Hek293T) | Potency (JEG-3) | Potency (OV90) | Potency (PA-1) | Potency (Tov-21-G) | Potency (Tov112D)

COC(C(=O)N1Cc2[nH]nc(NC(=O)c3ccc(N4CCN(C)CC4)cc3)c2C1)c1ccccc1 (centres undefined)
inactive: Potency (C33A) | Potency (Es-2) | Potency (JEG-3)
active: Potency (CAOV3) 1.41 µM | Potency (PA-1) 7.94 µM | Potency (SKOV3) 17.8 µM | Potency (Tov-21-G) 12.6 µM

CC1=C(CO)C(=O)O[C@@H]([C@@H](C)[C@H]2CC[C@H]3[C@@H]4C[C@H]5O[C@]56[C@@H](O)C=CC(=O)[C@]6(C)[C@H]4CC[C@]23C)C1
active: Potency (C33A) 4.47 µM | Potency (CAOV3) 8.91 µM | Potency (Es-2) 11.2 µM | Potency (Hek293T) 11.2 µM | Potency (SKOV3) 8.91 µM | Potency (Tov-21-G) 7.08 µM | Potency (Tov112D) 10 µM | Potency ([1]; HiBiT) 883 nM

CN(C)C(=O)NC1CCC(CCN2CCN(c3cccc(Cl)c3Cl)CC2)CC1 (centres undefined)
inactive: activity change, negative = cytotoxicity (C33A) 1.34% [at 11.6 µM] | activity change, negative = cytotoxicity (CASKI) 13.5% [at 11.6 µM] | activity change, negative = cytotoxicity (Es-2) 5.23% [at 11.6 µM] | activity change, negative = cytotoxicity (HeLa) -0.835% [at 11.6 µM] | activity change, negative = cytotoxicity (Hek293T) 12% [at 11.6 µM] | activity change, negative = cytotoxicity (JEG-3) 8.74% [at 11.6 µM] | activity change, negative = cytotoxicity (OV90) 0.264% [at 11.6 µM] | activity change, negative = cytotoxicity (PA-1) 1.34% [at 11.6 µM] | activity change, negative = cytotoxicity (SKOV3) 0.966% [at 11.6 µM] | activity change, negative = cytotoxicity (Tov-21-G) 4.37% [at 11.6 µM] | activity change, negative = cytotoxicity (Tov112D) 2.02% [at 11.6 µM]
